We go through twelve compounds from PubChem BioAssay (NCATS).

Results filed as inconclusive are left out. The source made the active and inactive calls. Calls follow the shape of the dose curve; as a rule, active = well fitted inhibition curve with a large enough effect; inconclusive = small, poorly fitted or top-dose-only effect; inactive = flat fitted curve, though single readings scatter.

The subject of this assay is CRL-7250. In words: qHTS assay to identify novel small-molecules to repurpose for Merkel cell carcinoma treatment (AID 1296009). Also: nearly all actives have a fitted effect of over 60% in size. Conditions: MCC and control cell lines, CellTiter-Glo viability, 72 h; series mostly up to 92 µM; activity change, negative = cytotoxicity: at the top concentration. In a few lines:
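Viability readout: ATP luminescence (CellTiter-Glo) after 72 hr drug exposure at 37 degree celsius. Dose-response format was 8 points for NPC and 11 points for MIPE; data normalized to in-plate controls.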
Background: In qHTS, concentration-response curves come from the screen itself.
In the case of `COc1cc2c(c(O)c1OC/C=C(\C)CC/C=C(/C)CCC=C(C)C)CN(C(CCC(=O)O)C(=O)O)C2=O` (configuration not stated), the “outcome” value is “inactive [at 17.4 µM]”.

With `CCC/C=C/C=C/C1CC(O)C2(O)C(=O)OCC12` (configuration not stated), the compound was called inactive.

As to `CC1C(O)C(O)C2C(C(=O)OCCc3ccc(O)cc3)=COC(O[C@@H]3O[C@H](CO)[C@@H](O)[C@H](O)[C@H]3O)C12` (some centres not stated), the “outcome” value is “inactive [at 17.4 µM]”.

`CCC(=O)N[C@@H]1Cc2ccccc2[C@H](c2ccccc2)C1`: the compound was classed as inactive.

Consider `COC(=O)c1cc(CN2CCN(C(=N)N)CC2)cc(C(=O)N2CCN(C(=O)c3ccc(C(=N)N)cc3)CC2)c1`, for which the call was inactive.

For `COc1c2c(c(C)c3c1C(=O)OC3)OC1(C)CC(O)C(C(C)(C)O)C(C)(CCC(=O)O)C1C2` (configuration not stated), the “outcome” value is “inactive [at 17.4 µM]”.

Regarding `CCc1nn(CCO)c(CC)c1Oc1cc(C#N)cc(C#N)c1`, the outcome was inactive.

With `C=C1C[C@@]23CCC4[C@@](C)(CCC[C@@]4(C)C(=O)OC)C2CC[C@@H]1C3` (some centres not stated), the compound was called inactive.

Regarding `CC1(C)CC[C@]2(C(=O)O)[C@H](O)C[C@]3(C)C(=CCC4[C@@]5(C)CC[C@H](O[C@@H]6O[C@H](CO[C@@H]7OC[C@H](O)[C@H](O)[C@H]7O[C@@H]7OC[C@H](O)[C@H](O)[C@H]7O)[C@@H](O)[C@H](O)[C@H]6O)C(C)(C)C5CC[C@]43C)[C@@H]2C1` (some centres not stated), the outcome is “inactive [at 9.27 µM]”.

Turning to `COc1cc(Br)c(S(=O)(=O)Nc2ccc(Cl)c(O[C@@H]3CCN(C)C3)c2)cc1OC`, the outcome was inactive.

For `CCOC(=O)CCNc1cc(N2CCc3ccccc3CC2)nc(-c2cccnc2)n1`, the call was inactive.

As to `CC(=O)C1CCC(=O)N1Cc1ccccc1` (configuration not stated), the compound was called inactive.
